This passage reports z-score results from PubChem BioAssay AID1347419 (Sanford-Burnham Center for Chemical Genomics, 2020).

Among all 99,000 compounds or so, about 820 (0.83%) were called active.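 The calls were made as follows: active = Z-score of -3 or lower, scaled per plate to the spread of control and sample wells; inactive = z-score above -3.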 The sample as a whole holds a higher share of actives than the screen did.

Protein-tyrosine kinase 2-beta (Homo sapiens), sequence (Q14289 whole entry, looked up): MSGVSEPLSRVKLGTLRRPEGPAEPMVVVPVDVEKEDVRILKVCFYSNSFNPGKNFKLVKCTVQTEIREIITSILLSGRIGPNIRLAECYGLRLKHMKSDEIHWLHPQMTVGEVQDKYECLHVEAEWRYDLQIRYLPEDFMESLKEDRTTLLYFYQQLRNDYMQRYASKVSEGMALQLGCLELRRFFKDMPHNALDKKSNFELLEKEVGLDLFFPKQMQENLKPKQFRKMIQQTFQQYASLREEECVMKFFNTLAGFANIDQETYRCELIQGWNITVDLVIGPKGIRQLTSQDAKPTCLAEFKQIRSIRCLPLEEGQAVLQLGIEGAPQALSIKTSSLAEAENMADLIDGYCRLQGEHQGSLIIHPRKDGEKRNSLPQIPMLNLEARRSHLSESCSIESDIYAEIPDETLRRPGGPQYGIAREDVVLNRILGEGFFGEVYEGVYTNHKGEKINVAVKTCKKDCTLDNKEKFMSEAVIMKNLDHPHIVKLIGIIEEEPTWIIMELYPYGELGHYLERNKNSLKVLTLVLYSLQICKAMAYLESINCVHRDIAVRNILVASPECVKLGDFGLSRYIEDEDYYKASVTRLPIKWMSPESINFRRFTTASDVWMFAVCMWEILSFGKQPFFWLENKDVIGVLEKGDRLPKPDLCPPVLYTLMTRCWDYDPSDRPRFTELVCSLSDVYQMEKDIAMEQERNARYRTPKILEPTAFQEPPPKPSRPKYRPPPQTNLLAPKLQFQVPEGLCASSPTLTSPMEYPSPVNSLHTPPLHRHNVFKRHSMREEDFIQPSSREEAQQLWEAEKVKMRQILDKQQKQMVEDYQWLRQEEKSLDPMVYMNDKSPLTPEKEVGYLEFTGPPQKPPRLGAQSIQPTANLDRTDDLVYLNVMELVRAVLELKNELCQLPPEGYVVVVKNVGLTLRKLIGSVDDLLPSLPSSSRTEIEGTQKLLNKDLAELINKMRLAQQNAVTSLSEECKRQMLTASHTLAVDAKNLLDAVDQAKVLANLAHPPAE

This experiment addresses Protein-tyrosine kinase 2-beta (Homo sapiens) (UniProt Q14289). Nature of the experiment: Pyk2 FERM oligomerization blockers – Q293 cells, FERM NanoBiT luminescence, HTS, primary screen (AID 1347419).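 Also: the deposit names both 25 µM and 10 µM; negative z-score means lost luminescence so less FERM oligomerization.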 Details: dose or concentration left out as unconfirmed. The settings on record: active compounds read low.
As for `Cc1nn(CC(=O)Nc2ccc(N(C)C)cc2)c(C)c1[N+](=O)[O-]`, the z-score was -0.87 (inactive). `Cc1nc(SCC(=O)c2ccccc2)c([N+](=O)[O-])[nH]1`: the z-score was -0.67 (inactive). The result for `Cc1cccc(-n2c(SCC(N)=O)nc3c(c2=O)C2(CCCCC2)Cc2ccccc2-3)c1` reads 1.27 (inactive). With `CN1CCN(c2ccc(NC(=O)COc3ccc(Cl)cc3Cl)cc2)CC1`, the z-score was -0.4 (inactive). `COc1ccc2[nH]c3ccc(OC)cc3c2c1`: the z-score was -0.72 (inactive).

For `CCCN1C2=C(C(=O)CCC2)C(c2ccc(O)c(Br)c2)C2=C1CCCC2=O`, the z-score was -3.69 (active). For `N#CC(C(N)=O)=C1CCC2(CC1)OCCCCO2`, the z-score is 0.83 (inactive). In the case of `COc1ccc(-c2nnc(SCc3cccnc3)o2)cc1`, the z-score was -0.08 (inactive). The result for `Cc1ccc(C(=O)Cc2nnc(C)s2)cc1` reads 0.12 (inactive).

Consider `N#C/C(=C\c1ccc(N2CCOCC2)o1)C(=O)N1CCOCC1`, for which the z-score was 0.12 (inactive). On to `CCC(C)(C)n1nnnc1C(c1cccs1)N1CCN(c2nc3ccccc3s2)CC1` (stereo unspecified), for which the z-score is -3.48 (active). As to `O=C(Nc1ccc(-c2nnc(-c3ccccc3)o2)cc1)c1ccc(Br)o1`, the z-score was 0.72 (inactive). As for `Cc1ccccc1OCC(=O)Nc1ccc(N2CCN(C(=O)C(C)C)CC2)c(Cl)c1`, the z-score is -3.97 (active). As to `COc1ccc(-c2cc(C3CCN(c4ncccc4[N+](=O)[O-])CC3)[nH]n2)cc1`, the z-score was -3.98 (active). For `C/C(=N\N=C(N)N)c1ccc(Cl)cc1`, the z-score is -0.37 (inactive). `Cc1ccc2c(CC(=O)NCc3cccs3)coc2c1`: the z-score is -0.4 (inactive). On to `CC(C)(C)C1CCC(=NNC(=O)c2cc(-c3ccccc3)n[nH]2)CC1` (stereo unspecified), for which the z-score was 0.56 (inactive). Consider `CN(C)c1ccc(/C=C2\NC(=S)N(Cc3ccccc3)C2=O)cc1`, for which the z-score was -3.38 (active).

Consider `Cc1nc2ccccc2n1CC(=O)N/N=C/c1cccs1`, for which the z-score is 0.4 (inactive).

With `N#CC1=C(N)N(c2ccccc2)C2=C(C(=O)CCC2)C1c1ccccc1` (stereo unspecified), the z-score is -0.02 (inactive).

On to `O=C(Nc1ccc2c(c1)OCCO2)c1ccncc1`, for which the z-score was 0.87 (inactive). For the molecule `Cc1cc(C)c(C2C3=C(Nc4c2c(C)nn4-c2ccccn2)c2ccccc2C3=O)c(C)c1` (stereo unspecified), the z-score is 1.27 (inactive). For the molecule `O=C(CCN1C(=O)c2ccccc2C1=O)Nc1ccncc1`, the z-score was 0.81 (inactive).

For the molecule `COc1ccc(N2C(=O)CNC2=S)cc1`, the z-score was 0.4 (inactive).

For the molecule `CC1(C)Cc2cccc(OCC(=O)N3CCN(c4ccc([N+](=O)[O-])cc4)CC3)c2O1`, the z-score is -1.19 (inactive).

Regarding `COc1cccc(C(=O)Nc2cc3c(cc2Br)OCCCO3)c1`, the z-score is 0.23 (inactive).

For the molecule `COCCNC(=O)Cn1cc(C(=O)c2cccs2)c2ccccc21`, the z-score was -0.12 (inactive). For `CC(CNc1ccc([N+](=O)[O-])c2cccnc12)Nc1c([N+](=O)[O-])cc(C(F)(F)F)cc1[N+](=O)[O-]` (stereo unspecified) the value was -1.13 (inactive); for `c1ccc(-c2cc(-c3nnc4sc(-c5ccccn5)nn34)[nH]n2)cc1`, -3.26 (active). Take `COc1ccc(Br)cc1CN(C)CC(=O)Nc1cc([N+](=O)[O-])ccc1OC`: the z-score is -1.86 (inactive). `Cc1ccc(C(=O)C(=S)N2CCOCC2)cc1`: the z-score is -0.25 (inactive).

Consider `CCCC(=O)Nc1ccccc1N1CCN(C(=O)c2ccccc2)CC1`, for which the z-score is -1.16 (inactive). The result for `N#Cc1c(N)nc2c3c(sc(=N)c2c1N)NC(=O)CC3c1ccccc1Cl` (stereo unspecified) reads -3.47 (active). For the molecule `COc1ccc(-c2cc(C(F)(F)F)nc(NCc3cccnc3)n2)cc1`, the z-score was -3.51 (active). On to `O=C(Nc1ccccc1N1CCN(C(=O)c2ccccc2)CC1)c1ccc2c(c1)OCO2`, for which the z-score is -3.44 (active).

Consider `Fc1ccccc1C(c1nnnn1Cc1ccc2c(c1)OCO2)N1CCN(Cc2ccccc2)CC1` (stereo unspecified), for which the z-score was -3.73 (active). `CCCCC(=O)Nc1ccc2c(c1)OCCO2`: the z-score is -0.26 (inactive). In the case of `O=C(Cc1c[nH]c2ccccc12)N/N=C/c1cccc(F)c1`, the z-score is -0.81 (inactive).

For `CCCN1C(=O)C(Cc2nc3ccccc3c(=O)n2-c2ccccc2)c2cc(C)ccc21` (stereo unspecified), the z-score is 0.19 (inactive). Turning to `Nc1ccc(-c2nnc(-c3ccc(-c4ccccc4)cc3)o2)cc1`, the z-score is -3.38 (active).

For `COc1ccccc1Oc1ccc(N/C=C2/CCCC2=O)cc1`, the z-score is 0.42 (inactive).

Take `CCCCCCc1cc2cc(-c3nnc(-c4ccccc4)o3)c(=O)oc2cc1O`: the z-score is -3.06 (active). `COC(=O)c1cn(CC(=O)NCc2cccs2)c2ccccc12`: the z-score is -0.4 (inactive). On to `CC(C)CC(=O)NC(=S)Nc1cc(C(=O)O)ccc1Cl`, for which the z-score was 0.14 (inactive). Take `CCCc1nc2ccccc2c(C(=O)OCC(=O)c2ccc3c(c2)NC(=O)CO3)c1CC`: the z-score is -1.42 (inactive). `CCOC(=O)c1ccc(N/C(=N/S(=O)(=O)c2ccccc2)c2ccccc2)cc1`: the z-score was -1.09 (inactive). On to `O=C(N/N=C/c1cccc([N+](=O)[O-])c1)C1CC(=O)N(c2ccc(Br)cc2)C1` (stereo unspecified), for which the z-score is 0.31 (inactive).

As to `Cc1cc([N+](=O)[O-])ccc1NC1CCCC1`, the z-score is 0.61 (inactive). `CC(C)Nc1nnc(SCC(=O)c2c[nH]c3ccccc23)s1`: the z-score is 0.14 (inactive). `O=c1oc2cc(O)ccc2cc1-c1ccc(F)cc1`: the z-score was -0.5 (inactive). Regarding `Cc1ccccc1-c1nnc(SCC(=O)NCc2ccc3c(c2)OCO3)n1C`, the z-score is 0.49 (inactive). Regarding `Cc1cccc(C(=O)c2cccc(C)c2)c1`, the z-score was 0.43 (inactive). Turning to `COc1cccc2c1CCC(NC(C)=O)C2=O` (stereo unspecified), the z-score was 0.78 (inactive). In the case of `CCOc1ccc(NC(=O)CSc2nc3ccccc3c(=O)n2Cc2cccs2)cc1`, the z-score is 0.79 (inactive). Regarding `CCOc1ccc(C(=O)Nc2cccc(SC)c2)cc1`, the z-score was 0.21 (inactive). Regarding `COc1cc(C(=O)Nc2oc(-c3ccccc3)c(-c3ccccc3)c2C#N)cc(OC)c1OC`, the z-score is -3.42 (active). With `NC(=O)CCC(NS(=O)(=O)c1ccc(Cl)cc1)C(=O)NCc1ccccc1Cl` (stereo unspecified), the z-score is -0.26 (inactive). Take `CCCC(=O)N1c2ccccc2NC2=C(C(=O)CCC2)C1c1ccc(F)cc1` (stereo unspecified): the z-score is -0.82 (inactive). Take `Cc1ccccc1-n1c(SCC(=O)NCc2cccs2)nnc1-c1ccncc1`: the z-score is -0.72 (inactive).

As for `Cc1cc(C)c2[nH]c(=O)c(C(c3nnnn3Cc3ccc4c(c3)OCO4)N3CCCC3)cc2c1` (stereo unspecified), the z-score is 0.33 (inactive). In the case of `CCC(C)(C)n1nnnc1C(c1cccs1)N1CCN(Cc2ccccc2)CC1` (stereo unspecified), the z-score is 0.51 (inactive).
